Compound activity as filed in PubChem.
Mot1-301 SUMO – yeast Mot1-301 growth rescue at high temperature, primary screen, SUMOylation pathway inhibitor project, S. cerevisiae, ATP luminescence, 38.5C; S. cerevisiae Mot1-301 growth rescue; percent above DMSO median, 100 means doubled; growth rescue, % at 18.8 µM; hit rate 1% among 320,000;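 active means every valid replicate shows activation above 250% relative to neutral control wells; inactive means the rest, any valid replicate at or below 250%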
HIF act – HIF pathway transcriptional activators, primary screen, cell-based, U2OS HRE-luciferase, luminescence. activation, % at 7.5 µM (by protocol). hit rate 0.32% among 300,000. U2OS HRE-luciferase reporter; normalized: DMSO 0%, desferrioxamine 100%;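 active means mean activation of at least 10% of the iron chelator positive control signal, with at least half of replicates also reaching 10%; inconclusive means mean and replicate majority disagree about reaching 10%; inactive means mean and most replicates under 10%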
ALR inh – inhibitors of human ALR sulfhydryl oxidase, primary screen, biochemical, H2O2 detection, HRP-luminol luminescence, single point; FAD-linked sulfhydryl oxidase ALR (Homo sapiens), P55789; hit rate 3.8% among 290,000; purified ALR, DTT oxidation; inhibition, % (test concentration not listed);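 active means mean replicate inhibition above about 79%, with every replicate also reaching it, limit read from the data; inconclusive means only one of the two criteria met; inactive means mean below limit and not every replicate reaching it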
Target sequence (P55789 whole entry, looked up): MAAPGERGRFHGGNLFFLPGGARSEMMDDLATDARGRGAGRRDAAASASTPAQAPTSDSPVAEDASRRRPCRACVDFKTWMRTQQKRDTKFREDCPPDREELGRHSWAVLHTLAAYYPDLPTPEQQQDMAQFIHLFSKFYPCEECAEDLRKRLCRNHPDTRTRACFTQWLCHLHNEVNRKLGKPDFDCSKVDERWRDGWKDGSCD
PfM18AAP inh – PfM18AAP inhibitors, malaria aminopeptidase, primary screen, biochemical, QFRET, recombinant enzyme; M18 aspartyl aminopeptidase (Plasmodium falciparum 3D7); H-Glu-NHMec fluorogenic cleavage; inhibition, % at 7.35 µM; hit rate 1.2% among 290,000; AID 1822, 2009;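 active means inhibition above the campaign mean inhibition over all tested compounds plus 3 SD, cut at about 28% in these data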
Each line names hits and unclear results; the compound was inactive in the other large screens. A selection: hits, their analogues and other compounds. The true share with any hit is near 5.3%.

CCOC(=O)Nc1ccc(N2CCOCC2)c(S(=O)(=O)Nc2ccc(Cl)cc2)c1	none (no result: HIF act, PfM18AAP inh)
COc1ccc2sc(-c3ccc(N(C)C)cc3)c(C#Cc3cncn3C)c2c1	none (no result: HIF act, PfM18AAP inh)
O=C(N/N=C/c1cc(Br)c(O)c(Br)c1O)c1ccc2c(c1)OCCO2	none (no result: ALR inh)
OC(CN1CCCCC1)CN(c1ccccc1)c1ccccc1 (configuration not stated)	ALR inh 98.3
O=C(Cc1cccc2ccccc12)Nc1ccc(O)cc1C(=O)O	ALR inh 97
COc1ccc(Cl)cc1C(Nc1cccnc1)c1ccc2cccnc2c1O (configuration not stated)	none
O=C(CCC(=O)N/N=C/c1ccccc1O)NCc1ccccc1	none
Fc1ccc2[nH]c3c(N4CCc5ccccc5C4)ncnc3c2c1	none
C=CCn1c(C)cc(C(=O)COC(=O)c2ccc3c(c2)NC(=O)CS3)c1C	ALR inh 98
CC1CCN(CC(O)COc2ccc(-c3ccccc3)cc2)CC1 (configuration not stated)	none
Cc1cc(C)c(S(=O)(=O)N2CCN(C(=O)c3ccc(-n4cncn4)c([N+](=O)[O-])c3)CC2)c(C)c1	none (no result: PfM18AAP inh)
CC(C(=O)Nc1nc(-c2ccc(F)c(F)c2)cs1)N1C(=O)C2CC=CCC2C1=O (configuration not stated)	none (no result: HIF act, PfM18AAP inh)
Cc1ccc(NC(=O)C2CC(O)CN2C(=O)OCc2ccccc2)cc1C (configuration not stated)	none (no result: Mot1-301 SUMO, ALR inh)
OC(CN1CCOCC1)CN(c1ccccc1)c1ccccc1 (configuration not stated)	ALR inh 99.1
CC(=O)c1cccc(NC(=O)C2CCN(S(=O)(=O)c3ccccc3)CC2)c1	none
Cc1nc2ccccc2c(=O)n1NC(=O)c1ccccc1Br	none
COC(=O)c1c(NC(=O)/C=C/C(=O)O)sc(C)c1-c1ccc(C(C)C)cc1	none
C=CCn1c(C)cc(C(=O)COC(=O)c2ccc(N)c([N+](=O)[O-])c2)c1C	Mot1-301 SUMO 771
COc1ccccc1-n1c(SCC(=O)Nc2ccccc2C)nc(O)cc1=O	none
Cc1cc(C)nc(-n2nc(C)c(Br)c2Nc2ccc(Br)cc2)n1	none
N#Cc1nc(-c2ccc(F)cc2)oc1NCCN1CCOCC1	none
O=C(Nc1ccnn1C1CCN(C(=O)c2cnsn2)CC1)c1cccc(F)c1	none
CN(C)CCN(Cc1ccccc1)S(=O)(=O)c1ccc(-c2ccc(=O)[nH]n2)s1	none
C/C(=C1/SC(N2CCCC2)=NC1=O)c1ccc(Br)cc1	none
Cc1ccc(C(=O)Nc2ccccc2C(=O)O)cc1S(=O)(=O)NCc1ccccc1	none
CC(C)CCNC(=O)C1(O)c2ccccc2NC(=O)N1c1ccc(Cl)cc1 (configuration not stated)	none
COC(Cn1c(-c2cccc(S(=O)(=O)N(C)C)c2)n[nH]c1=S)OC	PfM18AAP inh 31
Cc1ccc(NC2CCCN(C(=O)c3ccc(C)c(N4CCNC4=O)c3)C2)cc1C (configuration not stated)	ALR inh 93
O=C1C(=O)c2ccccc2C(O)=C1c1cccc([N+](=O)[O-])c1	HIF act 23
Cc1nc2cc(N)ccc2n1C1CCCCC1	ALR inh 100
COC(=O)Nc1ccc(S(=O)(=O)N2CCC(C(=O)N(C)C3CCCCC3)CC2)cc1	ALR inh 92.2
Cc1cc(C)c2c(n1)SCC(=O)N2CC(=O)Nc1cccc(Cl)c1	none
CCOc1ccc(N(CC(=O)Nc2cccc(Cl)c2)S(=O)(=O)c2c(C)noc2C)cc1	ALR inh 97 (no result: HIF act)
CC1(C)Oc2ccc(/C=C/C(=O)N3CCOCC3)c(O)c2C(N2CCOCC2)C1O (configuration not stated)	none
C/C(=N\n1cnnc1)c1ccc(C#N)cc1	none
COc1cccc(N2CCN(c3ccc4nnc(CCC(=O)Nc5ccc(F)cc5F)n4n3)CC2)c1	none
COc1cc(NC(=O)CSc2nc(=O)n(CCN3CCOCC3)c3c2CCC3)cc(OC)c1	ALR inh 97 (no result: PfM18AAP inh)
Brc1ccc2[nH]c3c(N4CCc5ccccc5C4)ncnc3c2c1	Mot1-301 SUMO 344 (no result: ALR inh)
Nc1nc(SCC(=O)NCCO)nc2sc3c(c12)CCCC3	none
CCN(CC)CCCn1c2c(c(SCC(=O)Nc3cc(OC)cc(OC)c3)nc1=O)CCC2	none (no result: PfM18AAP inh)
Cc1n[nH]c(=O)c2c(NC(=O)CSc3c(Cl)cccc3Cl)oc(C)c12	none (no result: PfM18AAP inh)
O=C(CSc1ncc(-c2ccc(F)cc2)[nH]1)Nc1cccc(O)c1	ALR inh 99.2
Cc1ccc(-c2nc(C#N)c(NCCN3CCCCC3)o2)cc1	ALR inh 92.4
O=C(NC(=S)Nc1ccc(S(=O)(=O)Nc2nccs2)cc1)c1cccc(F)c1	none
CC(C)CN1C(=O)C(=O)N(CC(=O)N2CCN(c3ccccc3)CC2)C1=O	none (no result: ALR inh, PfM18AAP inh)
CCCn1c(C)cc(C(=O)CSc2nc3ccccc3c(=O)n2Cc2ccco2)c1C	ALR inh 99
Cc1nc(SCc2ccc(C(=O)O)cc2)nc2c1CCCC2	ALR inh 96
CCOc1ccc(/C=C/C(=O)NCc2ccccc2)cc1	none
CCOc1cc(/C=N\n2nnnc2N)ccc1O	ALR inh 98.9
COc1ccc(-c2csc(NC(=O)CSc3nnnn3C)n2)cc1OC	ALR inh 98 (no result: PfM18AAP inh)
CN(CC(=O)NCc1cccs1)S(=O)(=O)c1cccc2cccnc12	ALR inh 94 (no result: HIF act)
CCn1c(O)c(C=C2N=c3ccccc3=N2)sc1=S	none
CN1CCN(C/C(=C2/N=C(c3ccccc3)OC2=O)N(C)C)CC1	ALR inh 97.8
COc1ccc(C(C2C(=O)CC(C)(C)CC2=O)C2C(=O)CC(C)(C)CC2=O)cc1	ALR inh 96.8
COc1ccc(N/C=C(/C(C)=O)c2ccccc2)cc1	ALR inh 84
CS(=O)(=O)N(CC(=O)NCCSCc1cccc(Cl)c1)c1ccc2c(c1)OCO2	none
CNc1nnc(SCC(=O)c2cc(C)n(C3CC3)c2C)s1	ALR inh 91.6 (no result: HIF act, PfM18AAP inh)
COc1ccc(-c2cn(-c3ccccc3)nc2CO)cc1	ALR inh 97
COc1ccc(NC(=O)/C=N/O)cc1	none
COc1ccc(CN2CC(C(N)=O)Oc3ccccc32)cc1F (configuration not stated)	ALR inh 98
CCc1nnc(NC(=O)CSc2ncc(-c3ccccc3)[nH]2)s1	ALR inh 99.2
C[C@@H]1CN([C@@H](C)CO)C(=O)c2cc(NC(=O)Nc3ccc(F)cc3)ccc2O[C@@H]1CN(C)Cc1ccc(Oc2ccccc2)cc1	none (no result: HIF act, PfM18AAP inh)
O=[N+]([O-])c1cc([N+](=O)[O-])c(Oc2c(F)ccc(F)c2F)cc1NN1CCCCC1	ALR inh 95.8
O=C(NN1C(=O)/C(=C/c2cccs2)SC1=S)c1ccncc1	none
Oc1ccccc1/C=N/Nc1nn[nH]n1	none
O=C(CNC(=O)c1ccco1)OCC(=O)c1ccc(Cl)cc1	none (no result: ALR inh)
COCCN1CC(CNC(=O)c2cc(COc3ccc(C)c(C)c3)on2)CC1=O (configuration not stated)	none
Cc1cc(C)c2sc(N(CCN(C)C)C(=O)c3cc(Cl)sc3Cl)nc2c1	none
O=C(Nc1ccc(S(=O)(=O)Nc2ncccn2)cc1)C1=NN(c2ccccc2)C(=O)CC1	none
COc1cc(CN(C(=O)c2cccs2)C2CCS(=O)(=O)C2)cc(OC)c1OC (configuration not stated)	none (no result: Mot1-301 SUMO)
